Holding throughout (experiment): NCI-60 one-dose screen, 48 h (100 = growth as untreated, 0 = no growth, -100 = all killed)
Common to all, as to details: 10 µM unless noted

Test [1] has as its system DU-145 prostate.
The test system of test [2] is K-562 leukemia.
The subject of test [3] is MALME-3M melanoma.
For test [4], the system named is MDA-MB-231 breast.
Test [5] relates to RXF 393 renal.
Test [6] deals with SF-268 CNS.
The subject of test [7] is SF-295 CNS.
In test [8] the test system is SF-539 CNS.
For test [9], the system named is UACC-257 melanoma.
Test [10] deals with M14 melanoma.
Test [11] deals with HCT-15 colon.
The test system of test [12] is HT29 colon.
The test system of test [13] is SNB-75 CNS.
Test [14] relates to SNB-19 CNS.
In test [15] the test system is U251 CNS.
Test [16] relates to PC-3 prostate.
In test [17] the test system is SK-MEL-5 melanoma.
For test [18], the system named is UACC-62 melanoma.
The subject of test [19] is LOX IMVI melanoma.
The test system of test [20] is SK-MEL-28 melanoma.

The values that follow come from PubChem BioAssay (NCI).

This is part of a sample that, as a whole, favours compounds with a hit. Of some 83,000 tested, about 20% had one in any assay.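 Growth was measured after 48 h exposure to one concentration of compound in 96-well plates. Values under 10 count as active.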 A number with no mark means an inactive call. The source made the active and inactive calls.

For `CCN(CC)c1ccc(/C=N/NC(=O)c2ccc(NS(C)(=O)=O)cc2)c(O)c1`, the growth in test [1] is 31.3%; in [2] it was 14.2%; in test [3], 4.46% (active); in [4] it was 38.4%; in test [5] it was -9.12% (active); in test [6], 22.7%. Also, the growth in test [7] is 9.79% (active); in test [8] it was 7.08% (active); in test [9], -6.91% (active); in test [10], 0.206% (active); in test [11], 20.1%; in [12], 27.4%. The growth in test [13] was 48.1%; in test [14], 34.7%; in [15] it was 23.8%; in test [16] it was 31.7%; in test [17], 0.13% (active); in test [18], 0.285% (active). The results for the growth in test [19] and in [20] were 0.336% (active) and 23%, respectively.
As for `C#C[C@]1(O)CC[C@H]2[C@@H]3CC=C4c5sc(Nc6cc(C)cc(C)c6)nc5CC[C@]4(C)[C@H]3CC[C@@]21C`, the growth in [1] was 45.4%; in [2] it was 0.356% (active); in [3], -4.28% (active); in [4] it was 33.5%; in test [5], -77.2% (active); in [6] it was 22.3%. Moreover, the growth in [7] was -71.7% (active); in [8], -47.7% (active); in [9], 16%; in test [10], -60.2% (active); in test [11], -37.1% (active); in [12] it was 0.349% (active). The growth is 10.2% in [13]; 14.8% in test [14]; 8.96% (active) in test [15]; -8.26% (active) in test [16]; -42.5% (active) in [17]; -16.4% (active) in test [18]. Moreover, the growth in test [19] is -68.3% (active); in [20], -37.9% (active).
In the case of `C=C(C)[C@@H]1CC[C@]2(COP(=O)(OCC)OCC)CC[C@]3(C)[C@H](CC[C@@H]4[C@@]5(C)CC[C@H](OP(=O)(OCC)OCC)C(C)(C)[C@@H]5CC[C@]43C)[C@@H]12`, the growth in test [1] was 69.7%; in [2], 19.6%; in [3], 50.8%; in test [4] it was 50.7%; in test [5], 45.3%; in [6] it was 64.6%. The growth was 14.6% in test [7]; 70.5% in [8]; 46.8% in test [9]; 51.6% in test [10]; 6.86% (active) in test [11]; 35.2% in test [12]. In addition, the growth in test [13] was 75.3%; in test [14], 50.7%; in test [15], 42.2%; in [16] it was 22.7%; in test [17], 11.5%; in [18] it was 43.1%. Also, the results for the growth in [19] and in [20] were 25.4% and 77.5%, respectively.
On to `CN1CCN(Cc2ccc(NC(=O)c3cncc(C#Cc4cnc(N)nc4)c3)cc2C(F)(F)F)CC1`, for which the growth in [1] is 34.4%; in test [2] it was 5.93% (active); in [3] it was -31.1% (active); in test [4] it was -7.34% (active); in [5], 26.4%; in test [6], 28.1%. Besides, the growth was 33.1% in test [7]; 14.6% in test [8]; 22.1% in test [9]; -19.3% (active) in [10]; 17.2% in [11]; 14.3% in test [12]. For the same compound, the growth in [13] is 41.5%; in test [14] it was 57.4%; in test [15], 30.3%; in test [16], 35.1%; in test [17], 38%; in test [18], -0.0134% (active). Moreover, the growth is 4.32% (active) in test [19] and 2.04% (active) in [20].
Consider `O=C(Nc1ccc(N2CCOCC2)cc1)Nc1ccc2c(ccn2C(=O)c2cccc(F)c2)c1`, for which the growth in test [1] is 60.2%; in test [2] it was 77.3%; in [3] it was 49.4%; in test [4], 60.1%; in test [5], -0.178% (active); in [6], 65.2%. Besides, the growth is 32.5% in test [7]; 28.3% in [8]; 61.2% in test [9]; 51.3% in test [10]; 78.6% in [11]; 76% in [12]. The growth in [13] is 12.3%; in test [14], 46.9%; in test [15] it was 41.5%; in test [16], 49.3%; in test [17], 69.4%; in test [18], 42.3%. For the same compound, the results for the growth in test [19] and in test [20] were 23% and 59.2%, respectively.
Regarding `CC1=C(SCC(=O)OCCCCCC(C)C)C(=O)c2ccccc2C1=O`, the growth in test [1] was 109%; in test [2], 81.1%; in test [3] it was 116%; in test [4], 83.5%; in test [5] it was 94.2%; in test [6], 96.4%. The growth was 101% in test [7]; 88.8% in test [8]; 104% in test [9]; 96.8% in test [10]; 89.3% in test [11]; 106% in test [12]. Further, the growth in [13] is 91.1%; in [14] it was 91.1%; in test [15], 92%; in [16], 68.8%; in test [17], 91.8%; in test [18], 86.2%. For the same compound, the figures for the growth in test [19] and in test [20] were 93.2% and 110%, respectively.
Regarding `C#Cc1cc(OC)c(C(=O)Nc2ccc(F)cc2C(=O)Nc2cccc(S(=O)(=O)C(F)(F)F)c2)cn1`, the growth in test [1] is 46.8%; in [2], 5.65% (active); in [3], -33.4% (active); in test [4], -24.4% (active); in test [5] it was -1.43% (active); in [6] it was -38.1% (active). Besides, the growth in test [7] is -83.2% (active); in test [8], -87.1% (active); in [9] it was 55.7%; in test [10] it was 16.7%; in [11], -8.48% (active); in [12] it was -30.3% (active). Moreover, the growth in [13] is -80.4% (active); in test [14], 17.6%; in test [15], 0.45% (active); in [16] it was 4.89% (active); in test [17] it was -49% (active); in [18] it was 18.8%. Besides, the growth in [19] is -82.1% (active); in test [20], 50%.
